Data taken from PubChem BioAssay AID485346 (Sanford-Burnham Center for Chemical Genomics, 2010).
Hit rate of the full screen: of about 330,000 compounds, about 10,000 (3%) were called active. This is one part of a sample in which actives are shown more often than they occur.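 The calls were made as follows: active = inhibition of at least 50% at 8 µM in the primary screen; inactive = the rest.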

These compounds were tested against Protein Mdm4 (Homo sapiens) + E3 ubiquitin-protein ligase Mdm2 (Homo sapiens) (UniProt O15151+Q00987) (assay: disruptors of Mdm2/MdmX RING complex – cell-based, luminescence, split luciferase, SaOS-2, uHTS, primary screen (AID 485346)). Details: SaOS-2 split-luciferase Mdm2/MdmX complementation, at 8 µM, active compounds read high.
Sequence of Protein Mdm4 (Homo sapiens) + E3 ubiquitin-protein ligase Mdm2 (Homo sapiens) (O15151 whole entry, looked up): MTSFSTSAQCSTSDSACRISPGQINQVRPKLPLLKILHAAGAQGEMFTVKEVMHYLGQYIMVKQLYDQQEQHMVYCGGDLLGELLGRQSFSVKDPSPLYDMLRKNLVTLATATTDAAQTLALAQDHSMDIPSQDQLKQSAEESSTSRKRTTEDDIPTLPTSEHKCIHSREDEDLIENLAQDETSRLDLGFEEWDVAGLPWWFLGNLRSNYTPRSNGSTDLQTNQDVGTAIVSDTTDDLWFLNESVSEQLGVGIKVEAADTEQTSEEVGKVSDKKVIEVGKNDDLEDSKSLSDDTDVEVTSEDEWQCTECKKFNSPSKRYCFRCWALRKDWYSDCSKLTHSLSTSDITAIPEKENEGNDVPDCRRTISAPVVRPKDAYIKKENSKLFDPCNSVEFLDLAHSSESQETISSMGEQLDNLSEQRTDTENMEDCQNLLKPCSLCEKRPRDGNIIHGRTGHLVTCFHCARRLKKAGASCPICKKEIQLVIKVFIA
Sequence of Protein Mdm4 (Homo sapiens) + E3 ubiquitin-protein ligase Mdm2 (Homo sapiens) (Q00987 whole entry, looked up): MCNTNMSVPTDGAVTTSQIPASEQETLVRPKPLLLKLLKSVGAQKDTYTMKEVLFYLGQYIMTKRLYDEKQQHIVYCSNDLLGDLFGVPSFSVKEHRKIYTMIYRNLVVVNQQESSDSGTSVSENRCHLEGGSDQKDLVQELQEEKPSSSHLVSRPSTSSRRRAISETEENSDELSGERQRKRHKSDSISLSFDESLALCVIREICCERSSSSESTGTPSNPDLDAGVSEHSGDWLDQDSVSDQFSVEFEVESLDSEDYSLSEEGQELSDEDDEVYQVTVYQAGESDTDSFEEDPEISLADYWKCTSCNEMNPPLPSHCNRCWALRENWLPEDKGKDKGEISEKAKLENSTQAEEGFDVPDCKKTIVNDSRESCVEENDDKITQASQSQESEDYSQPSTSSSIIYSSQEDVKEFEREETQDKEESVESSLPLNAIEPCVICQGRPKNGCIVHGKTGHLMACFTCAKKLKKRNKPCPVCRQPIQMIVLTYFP

Q: COC(=O)NC1(C(F)(F)F)NC(=O)N(C2CCCCC2)C1=O (stereo unspecified) was tested. Which inhibition did it give?
A: -5.21% (inactive)

Q: With CCN(C(=O)COC(=O)CCC(=O)c1cccs1)C1CCCCC1 as the compound, how does the inhibition read?
A: 18.7% (inactive)

Q: With COc1ccccc1N(C)S(=O)(=O)c1ccc(Cl)c(C(=O)N2CCC(C(N)=O)CC2)c1 as the compound, how does the inhibition read?
A: -6.16% (inactive)

Q: How did the inhibition turn out when Oc1ccccc1N1CCN(c2ncnc3sc(-c4ccccc4)cc23)CC1 was run?
A: 81.3% (active)

Q: How did the inhibition turn out when Cc1ccc2nc(N(CCN(C)C)C(=O)C3=COCCO3)sc2c1 was run?
A: 23.3% (inactive)

Q: For CC[C@]1(O)C[C@@H]2CN(CCc3c([nH]c4ccccc34)[C@@](C(=O)OC)(c3cc4c(cc3OC)N(C)[C@H]3[C@@](O)(C(=O)OC)[C@H](OC(C)=O)[C@]5(CC)C=CCN6CC[C@]43[C@@H]65)C2)C1, which inhibition is on record?
A: 85.9% (active)

Q: With CC(Sc1ccccc1F)C(=O)Nc1cccc(S(=O)(=O)N2CCOCC2)c1 (stereo unspecified) as the compound, how does the inhibition read?
A: 8.39% (inactive)

Q: Cc1ccc(S(=O)(=O)N2C[C@@H]3CCCC[C@@H]3[C@@H](C)[C@H]2c2cn(Cc3ccccc3)c3ccc(F)cc23)cc1 was tested. Which inhibition did it give?
A: 30% (inactive)

Q: How did the inhibition turn out when CCN1CCN(CCNC(=O)c2ccc(/C=C3/Sc4ccccc4N(Cc4cccc(C)c4)C3=O)cc2)CC1 was run?
A: 96.1% (active)

Q: How did the inhibition turn out when N/C(=N\OC(=O)/C=C/c1ccccc1)c1ccc(Br)cc1 was run?
A: 13.5% (inactive)

Q: COc1ccccc1CNC(=O)COC(=O)c1sc(C)nc1C was tested. Which inhibition did it give?
A: -9.07% (inactive)

Q: With CCN1C(=O)[C@H]2[C@@H](c3ccc(-c4ccc(F)cc4)cc3)N[C@@](Cc3ccccc3)(C(=O)OC)[C@H]2C1=O as the compound, how does the inhibition read?
A: 48% (inactive)

Q: For Cn1c(=O)n(C)c2cc(C(=O)Nc3ccc(Br)cc3)ccc21, which inhibition is on record?
A: 56.8% (active)

Q: With CCn1nc(C)c(CN2CCN(Cc3ccc(OC)c(C)c3C)C(CCO)C2)c1C (stereo unspecified) as the compound, how does the inhibition read?
A: 10.8% (inactive)

Q: How did the inhibition turn out when Cc1nnc(NCCO)c2ccccc12 was run?
A: -14% (inactive)

Q: For O=C(CC1C(=O)NCCN1CC(c1ccccc1)c1ccccc1)NCC1CCOCC1 (stereo unspecified), which inhibition is on record?
A: 15.7% (inactive)

Q: COc1ccccc1N1CCN(c2ncnc3sc(C)c(-c4ccccc4)c23)CC1 was tested. Which inhibition did it give?
A: 69.2% (active)

Q: COc1ccc(NC(=O)CN(C)CC(=O)Nc2cccc(C(F)(F)F)c2)cc1 was tested. Which inhibition did it give?
A: 14.9% (inactive)

Q: For COCc1cc(C)nc(Nc2cc(C)ccc2C)c1C#N, which inhibition is on record?
A: 17.9% (inactive)

Q: Which inhibition does the source give for CC(=NC1CCN(Cc2ccccc2)CC1)c1c(O)[nH]c(=O)[nH]c1=O here?
A: 10.7% (inactive)

Q: Which inhibition does the source give for CCN(CC(=O)NCCCN1CCOCC1)S(=O)(=O)c1cc(Cl)ccc1Cl here?
A: 20.3% (inactive)

Q: Cn1c2ccccc2c(=O)c2c(=O)n(Cc3ccco3)c(COc3ccccc3)nc21 was tested. Which inhibition did it give?
A: 33.8% (inactive)

Q: How did the inhibition turn out when c1ccc(-c2cc3c(NCC4COc5ccccc5O4)ncnc3s2)cc1 (stereo unspecified) was run?
A: 31.6% (inactive)

Q: Which inhibition does the source give for CCOc1cc(NC(=O)c2ccco2)c(OCC)cc1NC(=O)COc1ccccc1 here?
A: 55.2% (active)

Q: With Cn1c(CCNS(=O)(=O)c2ccc(F)cc2)nnc1SCc1cccnc1 as the compound, how does the inhibition read?
A: 13.7% (inactive)

Q: Cc1c(C#N)c(NC(=O)c2ccccc2)n(Cc2ccccc2)c1C was tested. Which inhibition did it give?
A: 29.1% (inactive)
